This is an account of results in PubChem BioAssay (Tox21).

The nature of experiment [1]: Nuclear factor erythroid 2-related factor 2/antioxidant responsive element (Nrf2/ARE) small molecule agonists: qHTS cell viability counter screen in human keratinocytes (AID 1919968; active = well fitted curve in the direction sought with a large enough effect in the repeat runs; an effect the other way counts as inactive or inconclusive; also: nearly all actives have a fitted effect of over 55% in size; also: potency is read from the fitted curve at half-maximal effect). In short, it runs like this:
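Fluorescence read-out from CellTiter-Fluor after 1 h at 37 C. Wells held HaCaT-derived ARE-luciferase reporter cells (1,500/well) treated 23 h with DMSO-dissolved compounds. Run in the same wells as the luciferase agonist read.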
In general terms: qHTS replaces the single test concentration by a dilution series.

The nature of experiment [2]: Nuclear factor erythroid 2-related factor 2/antioxidant responsive element (Nrf2/ARE) small molecule agonists: luciferase reporter gene qHTS assay in human keratinocytes (AID 1919969). Also: nearly all actives have a fitted effect of over 35% in size. Also: potency is read from the fitted curve at half-maximal effect. A general note: In a reporter assay the amount or activity of a reporter protein is the signal.
The target of experiment [3] is Gonadotropin-releasing hormone receptor (Homo sapiens) (UniProt P30968). As to the kind of experiment: Human gonadotropin-releasing hormone receptor (GnRHR) small molecule agonists, calcium flux assay in GnRHR-HEK293 cells (AID 1920063). Also: nearly all actives have a fitted effect of over 35% in size. In short, it runs like this: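 Calcium-dye fluorescence, Ex/Em=480/540, recorded every 1 sec over 3 min after compound addition to GnRHR-HEK293 cells. Cells had been seeded 18 hours earlier and dye-loaded for 1 hour at 37 C. Fifteen concentrations, triplicates.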
In general terms: Calcium assays in cells follow changes in intracellular calcium, usually with a dye or a luminescent sensor.

Experiment [4] concerns the target KiSS-1 receptor (Homo sapiens) (UniProt Q969F8). Put plainly: Human kisspeptin (KISS1R) small molecule agonists, calcium flux assay in KISS1R-HEK293 cells (AID 1920064; active = well fitted curve in the direction sought with a large enough effect in the repeat runs; an effect the other way counts as inactive or inconclusive). The essentials:
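Calcium flux read-out: kinetic fluorescence at Ex/Em=480/540, 1 s intervals over 3 min, after pin-tool compound addition to dye-loaded KISS1R-HEK293 cells. Fifteen concentrations, triplicates.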

Experiment [5] can be described thus: G protein-coupled receptor (GPCR) small molecule agonists, calcium flux assay: HEK293 wild type cell line counter screen (AID 1920065). The essentials: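 Agonist mode; 18 h seeding at 37 C, 1 h dye load at 37 C; compounds pinned from DMSO, ATP as positive control; kinetic fluorescence 480/540 nm, 3 min, 1 s reads; 15 concentrations, triplicate.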
A short description of experiment [6]: p53 small molecule agonists, cell-based qHTS assay with human liver microsomes (AID 1963577).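 Also: p53 response element beta-lactamase reporter cells with liver microsomes plus NADPH.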 In short, it runs like this:
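Steps: plate p53RE-bla cells, incubate 5 h at 37 C; add compound in DMSO; add microsomes (0.5 mg/mL final) and NADPH (0.5 mg/mL final); incubate 16 h at 37 C; add LiveBLAzer, 2 h RT; read fluorescence.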

The nature of experiment [7]: p53 small molecule agonists, cell-based qHTS assay with rat liver microsomes (AID 1963578). The essentials: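 Metabolic activation is supplied by rat liver microsomes with NADPH (each 0.5 mg/mL final). p53RE-bla cells incubate with compound 16 h at 37 C; reporter activity is measured by LiveBLAzer fluorescence.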
A short description of experiment [8]: p53 small molecule agonists, cell-based qHTS assay with rat liver microsomes: qHTS cell viability counter screen (AID 1963580). Also: nearly all actives have a fitted effect of over 45% in size. The essentials:
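Cytotoxicity counter screen: intracellular ATP read by CellTiter-Glo luminescence in the p53 reporter wells. HCT-116 p53RE-bla cells were treated for 16 h at 37 C alongside rat liver microsomes and NADPH, each 0.5 mg/mL final.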

Experiment [9] can be described thus: p53 small molecule agonists, cell-based qHTS assay: qHTS cell viability counter screen (AID 1963581). Also: nearly all actives have a fitted effect of over 45% in size. The essentials:
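Cytotoxicity read-out: ATP-based luminescence (CellTiter-Glo, 30 min RT) measured in the same wells as the p53 reporter assay, HCT-116 p53RE-bla cells, 16 h compound exposure at 37 C.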

Experiment [10] concerns the target 5-hydroxytryptamine receptor 2A (Homo sapiens) (UniProt P28223). Put plainly: 5-hydroxytryptamine receptor 2A (HTR2A) small molecule antagonists, cell-based qHTS assay (AID 1963586). Also: nearly all actives have a fitted effect of over 45% in size. In short, it runs like this: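 CHO cells stably expressing human HTR2A were plated for 18 h at 37 C, then loaded with calcium dye for 1 h. Compounds were preincubated 5 min at room temperature before DOI (4 nM solution) was added. Kinetic fluorescence was read for 3 min.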

Experiment [11] has the same target. Put plainly: 5-hydroxytryptamine receptor 2A (HTR2A) small molecule agonists, cell-based qHTS assay (AID 1963587). Also: nearly all actives have a fitted effect of over 30% in size. The essentials:
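Kinetic calcium-flux fluorescence (2 min, 1 sec intervals) after compound addition in agonist mode. HTR2A-CHO cells were cultured 18 h, then dye-loaded 1 h at 37 C.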

In experiment [12] the target is Muscarinic acetylcholine receptor M1 (Homo sapiens) (UniProt P11229). As to the kind of experiment: Cholinergic receptor muscarinic 1 (CHRM1) small molecule antagonists, cell-based qHTS assay (AID 1963588). Also: nearly all actives have a fitted effect of over 40% in size. In short, it runs like this:
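Compounds were tested at 15 concentrations in three independent runs. Dye-loaded CHRM1-CHO cells were exposed 5 min at room temperature before stimulation by acetylcholine added at 50nM. Intracellular calcium was read kinetically on FDSS for 3 min.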

Experiment [13] is described as follows: cAMP Responsive Elements (CRE) small molecule agonists, cell-based qHTS assay (AID 1963590). In short, it runs like this:
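Beta-lactamase reporter readout: LiveBLAzer B/G FRET substrate, 2 h at room temperature, added after 3 h compound treatment of CRE-bla HEK 293T cells at 37 C/5% CO2.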

A short description of experiment [14]: cAMP Responsive Elements (CRE) small molecule antagonists, cell-based qHTS assay (AID 1963591; active = well fitted inhibition curve with a large enough effect in the signal ratio in the repeat runs, not every such curve was filed as active; the % refers to the signal ratio). In short, it runs like this:
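HEK293T CRE-bla; 18 h preincubation; compound pin-transfer; NKH477 0.25 uM final, 3 h, 37 C; LiveBLAzer FRET substrate 2 h RT.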

In experiment [15] the target is Beta-2 adrenergic receptor (Homo sapiens) (UniProt P07550). As to the kind of experiment: Adrenergic beta2 receptor (ADRB2) small molecule antagonists, cell-based qHTS assay (AID 1963592). Also: series mostly up to about 92 µM; nearly all actives have a fitted effect of over 50% in size. The essentials: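 Assay format: CHO-ADRB2 cells, 18-20hr seeding at 37C/5% CO2, then compound plus 1nM isoproterenol agonist mix for 0.5hr RT. Homogeneous time-resolved fluorescence cAMP detection after 1hr, expressed as 665/615 nm ratio.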

Experiment [16] shares this target. As to the kind of experiment: Adrenergic beta2 receptor (ADRB2) small molecule agonists, cell-based qHTS assay (AID 1963593).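 Also: CHO cells stably overexpressing human ADRB2.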 The essentials:
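CHO cells stably over-expressing ADRB2 were plated overnight at 37C, then dosed with compounds plus a stimulation mix containing 100uM IBMX and 25uM Ro-20-1724 for 0.5hr at room temperature. cAMP was measured by HTRF competition, 1hr.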

In experiment [17] the target is D(2) dopamine receptor (Homo sapiens) (UniProt P14416). As to the kind of experiment: Dopamine D2 receptor (DRD2) small molecule agonists, cell-based qHTS assay (AID 1963594). Also: nearly all actives have a fitted effect of over 35% in size. In short, it runs like this: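 cAMP accumulation in DRD2-HEK293 cells measured by HTRF after 1 h detection; compounds added 10 min before NKH477 (200nM […]) forskolin-analogue stimulation, 30 min at room temperature, with Ro20-1724 present at 0.1 mM final.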

Experiment [18] can be described thus: p53 small molecule agonists, cell-based qHTS assay (AID 1963582; active = well fitted activation curve with a large enough effect in the signal ratio in the repeat runs, not every such curve was filed as active; the % refers to the signal ratio). The essentials:
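Fluorescence intensity read-out of a beta-lactamase reporter under a p53 response element. Cells were exposed to DMSO-dissolved compounds for 16 h at 37 C, then developed with FRET substrate for 2 h at RT.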

Experiment [19] deals with Muscarinic acetylcholine receptor M1 (Homo sapiens) (UniProt P11229). Put plainly: Cholinergic receptor muscarinic 1 (CHRM1) small molecule agonists, cell-based qHTS assay (AID 1963589). Also: nearly all actives have a fitted effect of over 35% in size. The essentials:
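Calcium flux read-out: kinetic fluorescence at 1 sec intervals after pin-tool compound addition to dye-loaded CHRM1-CHO cells (human M1). Agonist mode; 15 concentrations tested in triplicate independent runs.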

The target in experiment [20] is D(2) dopamine receptor (Homo sapiens) (UniProt P14416). Put plainly: Dopamine D2 receptor (DRD2) small molecule antagonists, cell-based qHTS assay (AID 1963595; active = well fitted inhibition curve with a large enough effect in the signal ratio in the repeat runs, with a control signal flat; the % refers to the signal ratio). In short, it runs like this:
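In this cell-based antagonist screen, compounds act for 10 min at room temperature before a 30 min challenge with 12 nM quinpirole and 200 nM NKH477. cAMP is quantified by HTRF competition in DRD2-HEK293 cells containing 0.1 mM Ro20-1724.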

Values without a mark were called inactive. Records with an inconclusive call do not appear. Calls of active or inactive are those of the source. Unless noted, calls follow the shape of the full dose curve.

Sequence of Gonadotropin-releasing hormone receptor (Homo sapiens) (P30968 whole entry, looked up): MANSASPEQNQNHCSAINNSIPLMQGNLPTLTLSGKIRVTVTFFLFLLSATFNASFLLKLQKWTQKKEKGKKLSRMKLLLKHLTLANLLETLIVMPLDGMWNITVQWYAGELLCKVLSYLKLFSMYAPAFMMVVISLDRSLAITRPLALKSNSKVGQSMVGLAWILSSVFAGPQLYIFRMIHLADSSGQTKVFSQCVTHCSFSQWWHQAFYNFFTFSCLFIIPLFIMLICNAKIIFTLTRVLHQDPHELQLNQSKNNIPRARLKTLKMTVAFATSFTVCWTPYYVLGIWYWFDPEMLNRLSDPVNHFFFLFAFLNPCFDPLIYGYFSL
Sequence of Muscarinic acetylcholine receptor M1 (Homo sapiens) (P11229 whole entry, looked up): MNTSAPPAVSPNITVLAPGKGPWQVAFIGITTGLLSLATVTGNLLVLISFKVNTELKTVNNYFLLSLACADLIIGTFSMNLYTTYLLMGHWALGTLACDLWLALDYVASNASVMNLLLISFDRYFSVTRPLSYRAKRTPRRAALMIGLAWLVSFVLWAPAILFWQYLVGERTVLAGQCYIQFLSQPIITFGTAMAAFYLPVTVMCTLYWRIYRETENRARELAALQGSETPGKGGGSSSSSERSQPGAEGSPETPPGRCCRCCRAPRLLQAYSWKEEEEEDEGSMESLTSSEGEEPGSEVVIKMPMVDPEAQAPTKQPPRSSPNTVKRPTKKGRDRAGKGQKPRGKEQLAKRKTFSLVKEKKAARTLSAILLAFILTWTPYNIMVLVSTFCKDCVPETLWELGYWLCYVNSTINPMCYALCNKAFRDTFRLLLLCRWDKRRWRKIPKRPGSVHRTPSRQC
Sequence of 5-hydroxytryptamine receptor 2A (Homo sapiens) (P28223 whole entry, looked up): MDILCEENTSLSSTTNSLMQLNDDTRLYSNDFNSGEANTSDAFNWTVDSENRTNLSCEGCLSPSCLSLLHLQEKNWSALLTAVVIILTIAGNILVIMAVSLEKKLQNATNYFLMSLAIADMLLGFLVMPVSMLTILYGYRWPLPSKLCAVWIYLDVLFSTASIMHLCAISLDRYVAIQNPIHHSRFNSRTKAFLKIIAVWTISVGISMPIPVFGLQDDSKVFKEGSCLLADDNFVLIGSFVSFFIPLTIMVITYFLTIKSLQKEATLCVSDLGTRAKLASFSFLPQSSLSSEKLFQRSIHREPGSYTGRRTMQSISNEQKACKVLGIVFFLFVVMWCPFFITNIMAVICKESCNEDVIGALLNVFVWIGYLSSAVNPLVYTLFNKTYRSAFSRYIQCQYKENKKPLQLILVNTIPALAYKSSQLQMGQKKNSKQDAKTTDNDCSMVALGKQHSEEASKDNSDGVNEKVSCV
Sequence of KiSS-1 receptor (Homo sapiens) (Q969F8 whole entry, looked up): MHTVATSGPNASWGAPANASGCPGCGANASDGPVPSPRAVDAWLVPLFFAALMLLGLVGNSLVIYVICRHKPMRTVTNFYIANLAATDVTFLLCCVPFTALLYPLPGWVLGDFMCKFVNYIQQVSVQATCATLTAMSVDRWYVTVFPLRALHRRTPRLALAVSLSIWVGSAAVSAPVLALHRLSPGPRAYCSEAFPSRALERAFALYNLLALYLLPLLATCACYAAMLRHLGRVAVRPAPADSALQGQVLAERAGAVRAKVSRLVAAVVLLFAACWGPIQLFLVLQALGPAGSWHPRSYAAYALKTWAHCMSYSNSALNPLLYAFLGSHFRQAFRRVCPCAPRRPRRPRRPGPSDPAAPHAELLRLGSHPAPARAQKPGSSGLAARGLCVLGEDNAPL
Sequence of D(2) dopamine receptor (Homo sapiens) (P14416 whole entry, looked up): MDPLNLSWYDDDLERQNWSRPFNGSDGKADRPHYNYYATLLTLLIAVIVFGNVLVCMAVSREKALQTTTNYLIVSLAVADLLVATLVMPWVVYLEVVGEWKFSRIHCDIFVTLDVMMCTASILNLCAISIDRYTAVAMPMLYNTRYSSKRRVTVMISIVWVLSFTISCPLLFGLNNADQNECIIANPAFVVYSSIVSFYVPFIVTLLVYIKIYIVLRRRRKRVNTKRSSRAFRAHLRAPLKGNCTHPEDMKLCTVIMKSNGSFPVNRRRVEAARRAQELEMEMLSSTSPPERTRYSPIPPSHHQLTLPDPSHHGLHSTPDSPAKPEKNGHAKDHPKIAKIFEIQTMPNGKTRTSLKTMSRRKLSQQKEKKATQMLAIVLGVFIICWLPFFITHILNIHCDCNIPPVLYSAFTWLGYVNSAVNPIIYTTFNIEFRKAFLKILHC
Sequence of Beta-2 adrenergic receptor (Homo sapiens) (P07550 whole entry, looked up): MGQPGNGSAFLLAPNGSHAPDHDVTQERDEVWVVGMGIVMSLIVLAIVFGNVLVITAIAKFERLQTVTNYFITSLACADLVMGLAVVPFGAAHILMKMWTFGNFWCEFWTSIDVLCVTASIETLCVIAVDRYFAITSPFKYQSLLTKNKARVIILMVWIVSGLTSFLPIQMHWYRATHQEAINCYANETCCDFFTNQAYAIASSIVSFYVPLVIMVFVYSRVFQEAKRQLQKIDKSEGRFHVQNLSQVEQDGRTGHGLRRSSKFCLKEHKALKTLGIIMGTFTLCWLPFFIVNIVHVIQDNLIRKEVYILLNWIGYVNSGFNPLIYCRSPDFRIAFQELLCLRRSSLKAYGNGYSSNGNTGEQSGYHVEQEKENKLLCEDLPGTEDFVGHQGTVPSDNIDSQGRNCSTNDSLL

Take `COc1ccc(S(=O)(=O)N2c3ccc(Cl)cc3[C@@](O)(c3ccccc3Cl)[C@H]2C(=O)N2CCC[C@@H]2C(N)=O)cc1OC`: the Potency result in experiment [1], in experiment [2], in [3], in experiment [6], in experiment [7] and in [8] was “inactive” throughout. The Potency result in experiment [9], in [10], in experiment [11], in [12], in experiment [13] and in experiment [14] was “inactive” throughout. Further, the Potency result in experiment [15], in experiment [16] and in experiment [17] was “inactive” in each case. Also, the result in experiment [4] and in [5] was inactive.
Turning to `CC[N+](CC)(CC)Cc1ccccc1`, the Potency result in [1], in [2], in experiment [3], in [6], in experiment [7] and in experiment [8] was “inactive” in each case. For the same molecule, the Potency result in experiment [9], in [18], in experiment [10], in experiment [11], in experiment [13] and in [14] was “inactive” each time. The Potency entry in experiment [15] and in experiment [17] was “inactive” in each case. Moreover, the result in [4] and in experiment [5] was inactive.
Take `O=c1[nH]sc2cc(Cl)ccc12`: the Potency in [1] is 18.8 µM (active); in experiment [2], 13.3 µM (active). Moreover, the Potency result in experiment [3], in experiment [6], in [7], in experiment [8], in [9] and in experiment [10] was “inactive” each time. The Potency entry in experiment [11], in experiment [12], in experiment [19], in experiment [16] and in experiment [17] was “inactive” in each case. Further, the outcome in experiment [4] and in experiment [5] was inactive.
Turning to `SC1CCCCC1`, the Potency result in experiment [1], in experiment [2], in experiment [3], in experiment [6], in experiment [7] and in experiment [8] was “inactive” throughout. The Potency result in [9], in experiment [18], in experiment [12], in [19], in [13] and in experiment [14] was “inactive” in each case. The Potency entry in [15], in experiment [17] and in experiment [20] was “inactive” each time. Moreover, the outcome in experiment [4] and in experiment [5] was inactive.
Turning to `Nc1nc(N)c(-c2ccccc2)s1`, the Potency entry in experiment [1], in experiment [2], in [3], in [6], in [7] and in experiment [8] was “inactive” each time. Besides, the Potency entry in experiment [9], in experiment [18], in experiment [10], in experiment [12], in [19] and in [13] was “inactive” each time. The Potency result in experiment [15] and in experiment [17] was “inactive” in each case. Moreover, the outcome in experiment [4] and in experiment [5] was inactive.
`CC(C)=CCC1C(=O)N(c2ccccc2)N(c2ccccc2)C1=O`: the Potency result in experiment [1], in experiment [3], in [6], in [7], in experiment [8] and in [9] was “inactive” in each case. The Potency entry in experiment [10], in experiment [11], in experiment [12], in [19] and in experiment [14] was “inactive” in each case. For the same molecule, in [2], the Potency was 29.8 µM (active). In addition, the result in experiment [4] and in experiment [5] was inactive.
Consider `CC(C)(C)CC(=O)OCC(=O)[C@@]1(O)CC[C@H]2[C@@H]3CCC4=CC(=O)C=C[C@]4(C)[C@H]3[C@@H](O)C[C@@]21C`, for which the Potency entry in experiment [1], in experiment [2], in experiment [3], in experiment [6], in experiment [7] and in experiment [8] was “inactive” in each case. For the same molecule, the Potency result in experiment [9], in experiment [18], in [11], in experiment [12], in experiment [13] and in [14] was “inactive” in each case. The Potency result in experiment [15] and in [20] was “inactive” in each case. Moreover, the result in [4] and in experiment [5] was inactive.
